Our source for the growth inhibition values is PubChem BioAssay (NCI).

SMILES strings stand for the structures. The panel holds about 79,000 compounds, 15% with a hit somewhere; the sample as a whole holds those more often. Unmarked numbers belong to inactive results. The source made the active and inactive calls. Rule as the data show it: active = growth inhibition above about 70%; inactive = the rest.

One assay is described as follows: NCI Yeast Anticancer Drug Screen. Data for the wt1 strain (AID 149).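 Also: 0% = growth of vehicle-treated wt1 cultures.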 As to conditions: S. cerevisiae wt1 strain (SPY 50644) growth inhibition; at 100.0 µM; active compounds read high. The method, boiled down: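 Yeast wt1 strain exposed to compounds; growth inhibition measured relative to vehicle-treated controls.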
On to `O=[N+]([O-])c1cc[n+]([O-])cc1`, for which the growth inhibition was 99% (active).
Still for that read-out and setting: under `CC1(C)CC(=O)C(/C=N/c2nc(-c3ccccc3)cs2)=C(O)C1` stands 54%.
For `Nc1nc(N)c2nc(CNc3ccc(C(=O)NC(CCC(=O)O)C(=O)O)cc3F)cnc2n1` (stereo unspecified), the growth inhibition was 78% (active).
On the same count and under the same terms, under `COC(=O)CC1(O)C(/C=C/c2ccccc2)C(C(=O)OC)C(=O)C(C(=O)OC)C1C(=O)OC` (stereo unspecified) stands -1%; under `CC(C)(C)c1ccc(NS(=O)(=O)c2ccc(N)cc2)cc1`, 12%; under `CCN(CC)CCNc1ccc([N+](=O)[O-])c2nc3ccccc3c(N)c12`, -6%.
The same measure, in the same setting: under `CCCCN(CCCC)C(=O)/C=C/c1ccccc1` stands 82% (active).
With `O=c1[nH]c(-c2ccccc2)nc2c1sc1nc3ccccc3n12`, the growth inhibition is -17%.
On the same count and under the same terms, under `O=[N+]([O-])c1ccc2c(c1)/C(=N/N=C1c3ccccc3Cc3ccccc31)c1cc([N+](=O)[O-])cc([N+](=O)[O-])c1-2` stands 97% (active); under `CC(C)C(C)/C=C\C(C)C1CCC2C3=CC=C4CC(O)CCC4(C)C3CCC21C` (stereo unspecified), -3%.
Still for that read-out and setting: then `O=C1Nc2ccc(Br)cc2C1=Nc1ccc2c(c1)OCO2`, with 2%; and `CCCCOCn1c(=O)[nH]c(=O)c2cc(Br)ccc21`, with -39%.
The same measure, in the same setting: then `Cc1ccc(S/C(=C\C(=O)O)c2ccccc2)cc1`, with 10%; and `O=[N+]([O-])/C=C/c1cc(Cl)c(/C=C/[N+](=O)[O-])cc1Cl`, with 37%.
Turning to `Cc1cc(S(=O)(=O)Nc2nnc3cnc4ccccc4n23)c(S)cc1Cl`, the growth inhibition was 28%.
Still for that read-out and setting: then `O=C(/C=C/c1cc(Cl)cc(Cl)c1O)c1cccc(O)c1`, with 97% (active); and `NC1CCCCC1N.Nc1c(N=Nc2ccc(-c3ccc(N=Nc4cc(S(=O)(=O)[O-])c5ccccc5c4N)cc3)cc2)cc(S(=O)(=O)[O-])c2ccccc12.[OH3+].[OH3+].[Pt+4]`, with 92% (active); and `COC(=O)CCC(NC(=S)N/N=C(\C)c1ccccn1)C(=O)OC` (stereo unspecified), with 85% (active).
On the same count and under the same terms, then `NC(=O)C(=O)NNc1ccccc1`, with 94% (active); and `COc1cc(C2SCC(=O)N2c2ccc(-c3ccc(-n4c(-c5ccccc5)nc5ccccc5c4=O)cc3)cc2)ccc1O` (stereo unspecified), with -8%; and `COc1ccc(/C=C/c2sc3ccccc3[n+]2CCCCI)cc1OC`, with 89% (active).
The same measure, in the same setting: then `Cc1c(C(C)C)cc(OCCO)cc1C(C)C`, with -7%; and `Cc1cc(NCCCCCCCCNc2cc(C)nc3cc(N)ccc23)c2ccc(N)cc2n1`, with 96% (active).
For `C=C(Cl)COC(=O)Nc1cccc(Cl)c1`, the growth inhibition was 90% (active).
Same read-out and setting: under `CC(=O)OC1CC2C(C)(C)C(=O)C=C[C@]2(C)C2CCC3(C)C(=CCC3[C@H](CO)C[C@H](O)C(=O)C(C)(C)O)[C@]12C` (stereo partly specified) stands 75% (active); under `COc1ccc(/C=C/C(=O)c2ccccc2)cc1OC`, 92% (active); under `COc1c(O)c(C=O)c(Br)c(C=O)c1O`, 68%.
The same measure, in the same setting: under `O=[N+]([O-])c1cc(Cl)cnc1Br` stands 20%; under `Cc1ccc2c(c1)C1(SC(C)C(=O)N1c1ccc(Cl)cc1)C(=O)N2` (stereo unspecified), 99% (active); under `COc1cc(CSc2ccc(O)cc2)cc(O)c1O`, -1%.
For `Cc1ccc2c3ccc4c(c3n(C)c2c1)C(=O)C=CC4=O`, the growth inhibition was 33%.
Turning to `O=C(Nc1ccc(Cl)cc1)Nc1nnc2nc(C(C(=O)c3cccc([N+](=O)[O-])c3Cl)c3nc4nnc(NC(=O)Nc5ccc(Cl)cc5)n4[nH]c3=O)c(=O)[nH]n12`, the growth inhibition was 30%.
Same read-out and setting: under `O=C(O)C1CC(c2ccccc2)=NN1c1ccccc1` (stereo unspecified) stands 93% (active).
On the same count and under the same terms, under `CCCCc1ccc(-n2c(C)c(COC(=O)NC)c(COC(=O)NC)c2C)cc1` stands 91% (active).
The same measure, in the same setting: under `CCC(=O)c1cc(C(=O)C(=S)SC)cc(C(=O)C(=S)SC)c1` stands 96% (active); under `CCn1c(O)c(C=Nc2ccccc2)s/c1=N/Nc1nc(-c2ccccc2)cs1`, -3%.
`Cc1ccccc1N=C(NO)c1ccccc1`: the growth inhibition was 93% (active).
On the same count and under the same terms, under `Cc1nc2ccccc2nc1NNc1ccccc1` stands 20%.

Another assay in a line: NCI Yeast Anticancer Drug Screen. Data for the rad50EPP+ strain (AID 151).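 Also: 0% = growth of vehicle-treated control cultures.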 As to conditions: S. cerevisiae rad50 mutant strain, at 1.2 µM, active compounds read high. The method, boiled down: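 In this screen, rad50EPP+ yeast were exposed to compounds. Growth inhibition was scored against vehicle-treated controls.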
For the compound `O=[N+]([O-])c1cc[n+]([O-])cc1`, the growth inhibition is 1%.
Same read-out and setting: under `CC1(C)CC(=O)C(/C=N/c2nc(-c3ccccc3)cs2)=C(O)C1` stands -1%.
Still for that read-out and setting: then `Nc1nc(N)c2nc(CNc3ccc(C(=O)NC(CCC(=O)O)C(=O)O)cc3F)cnc2n1` (stereo unspecified), with 23%; and `COC(=O)CC1(O)C(/C=C/c2ccccc2)C(C(=O)OC)C(=O)C(C(=O)OC)C1C(=O)OC` (stereo unspecified), with -7%; and `CC(C)(C)c1ccc(NS(=O)(=O)c2ccc(N)cc2)cc1`, with 4%.
Still for that read-out and setting: then `CCN(CC)CCNc1ccc([N+](=O)[O-])c2nc3ccccc3c(N)c12`, with -14%; and `CCCCN(CCCC)C(=O)/C=C/c1ccccc1`, with -7%.
`O=c1[nH]c(-c2ccccc2)nc2c1sc1nc3ccccc3n12`: the growth inhibition was -2%.
Same read-out and setting: then `O=[N+]([O-])c1ccc2c(c1)/C(=N/N=C1c3ccccc3Cc3ccccc31)c1cc([N+](=O)[O-])cc([N+](=O)[O-])c1-2`, with -7%; and `CC(C)C(C)/C=C\C(C)C1CCC2C3=CC=C4CC(O)CCC4(C)C3CCC21C` (stereo unspecified), with -2%.
As to `O=C1Nc2ccc(Br)cc2C1=Nc1ccc2c(c1)OCO2`, the growth inhibition is -34%.
As for `CCCCOCn1c(=O)[nH]c(=O)c2cc(Br)ccc21`, the growth inhibition was -59%.
Still for that read-out and setting: then `Cc1ccc(S/C(=C\C(=O)O)c2ccccc2)cc1`, with -6%; and `O=[N+]([O-])/C=C/c1cc(Cl)c(/C=C/[N+](=O)[O-])cc1Cl`, with 13%.
Same read-out and setting: then `Cc1cc(S(=O)(=O)Nc2nnc3cnc4ccccc4n23)c(S)cc1Cl`, with -3%; and `O=C(/C=C/c1cc(Cl)cc(Cl)c1O)c1cccc(O)c1`, with 66%.
The same measure, in the same setting: then `NC1CCCCC1N.Nc1c(N=Nc2ccc(-c3ccc(N=Nc4cc(S(=O)(=O)[O-])c5ccccc5c4N)cc3)cc2)cc(S(=O)(=O)[O-])c2ccccc12.[OH3+].[OH3+].[Pt+4]`, with -7%; and `COC(=O)CCC(NC(=S)N/N=C(\C)c1ccccn1)C(=O)OC` (stereo unspecified), with 6%; and `NC(=O)C(=O)NNc1ccccc1`, with 9%.
For `COc1cc(C2SCC(=O)N2c2ccc(-c3ccc(-n4c(-c5ccccc5)nc5ccccc5c4=O)cc3)cc2)ccc1O` (stereo unspecified), the growth inhibition is 3%.
Same read-out and setting: under `COc1ccc(/C=C/c2sc3ccccc3[n+]2CCCCI)cc1OC` stands -5%.
In the case of `Cc1c(C(C)C)cc(OCCO)cc1C(C)C`, the growth inhibition is -1%.
Still for that read-out and setting: under `Cc1cc(NCCCCCCCCNc2cc(C)nc3cc(N)ccc23)c2ccc(N)cc2n1` stands -47%; under `C=C(Cl)COC(=O)Nc1cccc(Cl)c1`, 7%; under `CC(=O)OC1CC2C(C)(C)C(=O)C=C[C@]2(C)C2CCC3(C)C(=CCC3[C@H](CO)C[C@H](O)C(=O)C(C)(C)O)[C@]12C` (stereo partly specified), -34%.
Still for that read-out and setting: then `COc1ccc(/C=C/C(=O)c2ccccc2)cc1OC`, with 16%.
The same measure, in the same setting: then `COc1c(O)c(C=O)c(Br)c(C=O)c1O`, with 24%; and `O=[N+]([O-])c1cc(Cl)cnc1Br`, with 35%.
As to `Cc1ccc2c(c1)C1(SC(C)C(=O)N1c1ccc(Cl)cc1)C(=O)N2` (stereo unspecified), the growth inhibition is -2%.
As for `COc1cc(CSc2ccc(O)cc2)cc(O)c1O`, the growth inhibition was -3%.
On the same count and under the same terms, then `Cc1ccc2c3ccc4c(c3n(C)c2c1)C(=O)C=CC4=O`, with -3%; and `O=C(Nc1ccc(Cl)cc1)Nc1nnc2nc(C(C(=O)c3cccc([N+](=O)[O-])c3Cl)c3nc4nnc(NC(=O)Nc5ccc(Cl)cc5)n4[nH]c3=O)c(=O)[nH]n12`, with 4%; and `O=C(O)C1CC(c2ccccc2)=NN1c1ccccc1` (stereo unspecified), with -17%.
The same measure, in the same setting: under `CCCCc1ccc(-n2c(C)c(COC(=O)NC)c(COC(=O)NC)c2C)cc1` stands -18%.
On the same count and under the same terms, then `CCC(=O)c1cc(C(=O)C(=S)SC)cc(C(=O)C(=S)SC)c1`, with 3%; and `CCn1c(O)c(C=Nc2ccccc2)s/c1=N/Nc1nc(-c2ccccc2)cs1`, with 7%.
For `Cc1ccccc1N=C(NO)c1ccccc1`, the growth inhibition is 1%.
The same measure, in the same setting: then `Cc1nc2ccccc2nc1NNc1ccccc1`, with -9%.
